In PubChem BioAssay (NCI):
Compounds without any hit were thinned out: in the full panel of roughly 83,000, 20% have a hit.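 The test compound was applied at a single concentration to cells in 96-well plates for 48 hours, and percent growth was recorded.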 Activity calls are given as the source filed them. How the source made its calls: active means growth percent below 10; inactive means the rest.

What was measured:
Assay in all cases: NCI-60 one-dose screen, 48 h (100 = growth as untreated, 0 = no growth, -100 = all killed)
Settings in all cases: 10 µM unless noted
T-47D breast = system: T-47D breast
MDA-MB-435 melanoma = system: MDA-MB-435 melanoma
SW-620 colon = system: SW-620 colon
MCF7 breast = system: MCF7 breast
HCT-116 colon = system: HCT-116 colon
HCC-2998 colon = system: HCC-2998 colon
KM12 colon = system: KM12 colon
BT-549 breast = system: BT-549 breast

Measured: growth

COc1cc(C2CC(c3cccc(Nc4ccncc4)c3)=NN2c2ccc(Cl)cc2)cc(OC)c1OC (stereo not drawn)
active: MDA-MB-435 melanoma -88.3% | SW-620 colon -66.6% | MCF7 breast -36.1% | HCC-2998 colon -36.2% | KM12 colon -74.5%
inactive: T-47D breast 71.3% | HCT-116 colon 105%

O=C(Nc1nc(-c2ccccc2Cl)cs1)c1cc(-c2ccccc2)nc2ccc(Cl)cc12
inactive: T-47D breast 74.1% | SW-620 colon 29.4% | MCF7 breast 25.8% | HCC-2998 colon 95.5% | KM12 colon 84.2%
active: MDA-MB-435 melanoma 8.05% | HCT-116 colon 4.98%

CN1CCN(CC#CCNC(=O)[C@]23CCC(C)(C)C[C@H]2C2=CC[C@@H]4[C@@]5(C)Cc6c([nH]c7ccccc67)C(C)(C)[C@@H]5CC[C@@]4(C)[C@]2(C)CC3)CC1
inactive: T-47D breast 94.4% | MDA-MB-435 melanoma 47.2% | SW-620 colon 46.8% | MCF7 breast 32.4% | HCT-116 colon 22.5% | HCC-2998 colon 80% | KM12 colon 52.3%

O=C1Nc2c(ccc(Cl)c2Cl)/C1=C/c1ccccn1
inactive: T-47D breast 56.9% | MDA-MB-435 melanoma 77.2% | SW-620 colon 76.8% | MCF7 breast 29% | HCT-116 colon 24.2% | HCC-2998 colon 85.1% | KM12 colon 87.1%

CN(C)C(=O)OCc1nc2c(N3CCOCC3)nc(-c3ccccc3)nc2n1C
active: T-47D breast -50.3% | MDA-MB-435 melanoma -89.1% | SW-620 colon -77.7% | MCF7 breast -60% | HCT-116 colon -56.6% | HCC-2998 colon -78.3% | KM12 colon -65.6%

CN(C)C(=O)c1cc2cnc(Nc3ccc(-c4csc5c(=O)cc(N6CCOCC6)oc45)cc3)nc2n1C1CCCC1
active: T-47D breast -4.72% | MDA-MB-435 melanoma -38.7% | SW-620 colon -45.6% | MCF7 breast -46.8% | HCT-116 colon -29.2% | HCC-2998 colon -44.6% | KM12 colon -86.9%

C=CCn1c(SCC(=O)Nc2ccc(C(=O)/C=C/c3cc(OC)c(OC)c(OC)c3)cc2)nnc1-c1cc(-c2ccc(S(C)(=O)=O)cc2)nc2ccccc12
inactive: T-47D breast 85.6% | MDA-MB-435 melanoma 88.6% | SW-620 colon 77% | MCF7 breast 50.6% | HCT-116 colon 27.4% | HCC-2998 colon 111%

Cc1cc(C)c(C=O)c(C)c1
inactive: BT-549 breast 91.4% | MDA-MB-435 melanoma 103% | SW-620 colon 95% | MCF7 breast 106% | HCT-116 colon 83.1% | HCC-2998 colon 108% | KM12 colon 105%

COc1cc(/C=C/C(=O)c2c(C)oc3nc[nH]c(=O)c23)ccc1O
inactive: MDA-MB-435 melanoma 102% | SW-620 colon 100% | MCF7 breast 90.2% | HCT-116 colon 102% | HCC-2998 colon 100% | KM12 colon 103%

COc1ccc(-c2c[nH]c(C(=O)O)c2-c2cc(OC)c3c(c2OC)OCO3)cc1
inactive: BT-549 breast 103% | MDA-MB-435 melanoma 104% | SW-620 colon 103% | MCF7 breast 103% | HCT-116 colon 106% | HCC-2998 colon 100% | KM12 colon 105%

COC(=O)Nc1ccc(NC(=O)OC)cc1
inactive: BT-549 breast 84.6% | MDA-MB-435 melanoma 101% | SW-620 colon 104% | MCF7 breast 92.1% | HCT-116 colon 83.9% | HCC-2998 colon 106% | KM12 colon 111%

CCN(CC)CCCC(Nc1c2ccc(Cl)cc2nc2ccc(OC)cc12)c1ccc(Cl)cc1 (stereo not drawn)
inactive: BT-549 breast 43.4%
active: MDA-MB-435 melanoma -88.2% | SW-620 colon -75.8% | MCF7 breast -73.8% | HCT-116 colon -88.8% | HCC-2998 colon -75.4% | KM12 colon -56.9%

O=C(Nc1ccc(F)cc1)c1c(NC(=O)C(F)(F)F)sc2c1CCCCC2
active: BT-549 breast -2.41% | MDA-MB-435 melanoma 3.22% | MCF7 breast 3.61% | HCT-116 colon 1.79% | KM12 colon 2.08%
inactive: SW-620 colon 11.6% | HCC-2998 colon 10.1%

COc1ccccc1/C=C1\Oc2cc(OCCCN3CCCC3)ccc2C1=O
inactive: BT-549 breast 94.8% | MDA-MB-435 melanoma 91.4% | SW-620 colon 73% | MCF7 breast 80% | HCT-116 colon 50.9% | HCC-2998 colon 102% | KM12 colon 98.3%

Cc1ccc(-c2c(Br)c(OC(=O)CO[C@@H]3C[C@H](C)CC[C@H]3C(C)C)c(-c3ccc(C)cc3C)c(Br)c2OC(=O)CO[C@H]2C[C@@H](C)CC[C@@H]2C(C)C)c(C)c1
inactive: BT-549 breast 85.5% | MDA-MB-435 melanoma 104% | SW-620 colon 109% | MCF7 breast 92.1% | HCT-116 colon 89.4% | HCC-2998 colon 108% | KM12 colon 107%

CCCc1cc2c(cc1Br)OCO2
inactive: BT-549 breast 82.7% | MDA-MB-435 melanoma 110% | SW-620 colon 112% | MCF7 breast 95% | HCT-116 colon 84.5% | HCC-2998 colon 103% | KM12 colon 113%

COc1cc(-c2cc(=O)oc3cc(O)ccc23)c(OC)c2c1OCO2
inactive: BT-549 breast 90.9% | MDA-MB-435 melanoma 101% | SW-620 colon 96.6% | MCF7 breast 102% | HCT-116 colon 98.4% | HCC-2998 colon 97.3% | KM12 colon 93.8%

O=c1[nH]c2c(s1)CCCC2CN1CCCCC1 (stereo not drawn)
inactive: BT-549 breast 72.6% | MDA-MB-435 melanoma 107% | SW-620 colon 114% | MCF7 breast 96.3% | HCT-116 colon 76.8% | HCC-2998 colon 100% | KM12 colon 108%

Cc1c([N+](=O)[O-])cc(C(C)(C)C)cc1[N+](=O)[O-]
inactive: BT-549 breast 102% | MDA-MB-435 melanoma 107% | SW-620 colon 98.9% | MCF7 breast 92.8% | HCT-116 colon 87.3% | HCC-2998 colon 95.2% | KM12 colon 102%

O=C(Nc1ccccc1)Oc1ccccc1-c1ccccc1
inactive: BT-549 breast 76.3% | MDA-MB-435 melanoma 99.9% | SW-620 colon 99.5% | MCF7 breast 95.5% | HCT-116 colon 77.6% | HCC-2998 colon 107% | KM12 colon 107%

CC1(c2ccccc2)NC(=O)N(CC(=O)Nc2cccc(I)c2)C1=O (stereo not drawn)
inactive: T-47D breast 81.5% | MDA-MB-435 melanoma 102% | SW-620 colon 92.2% | MCF7 breast 85.5% | HCT-116 colon 97.5% | HCC-2998 colon 106% | KM12 colon 90.9%

CC1=CC2(C)/C=C(C)/C=C\CC(O)/C=C3/C=CC(=C4C(=O)OC2(CC1C)C4=O)OC3 (stereo not drawn)
inactive: KM12 colon 10.2%
active: T-47D breast -33.9% | MDA-MB-435 melanoma -50.1% | SW-620 colon -88.5% | HCT-116 colon -100%

O=C(O)CNC(=O)CN1C(=O)c2ccccc2C1=O
inactive: BT-549 breast 89.5% | MDA-MB-435 melanoma 107% | SW-620 colon 105% | MCF7 breast 96.3% | HCT-116 colon 89.3% | HCC-2998 colon 106% | KM12 colon 115%

COc1cc(NCC(O)CN(CC(C)C)CC(C)C)c2nc(C)ccc2c1 (stereo not drawn)
active: MCF7 breast -11.4%
inactive: BT-549 breast 90.9% | MDA-MB-435 melanoma 105% | SW-620 colon 92.7% | HCT-116 colon 97.3% | HCC-2998 colon 89.9% | KM12 colon 75.5%

CCC(C)N(CCNc1cc(OC)cc2cccnc12)CCC(C)C (stereo not drawn)
inactive: BT-549 breast 90.8% | MDA-MB-435 melanoma 107% | SW-620 colon 58.4% | MCF7 breast 25.7% | HCT-116 colon 64.9% | HCC-2998 colon 79.1% | KM12 colon 77.6%

COc1ccc(Cl)cc1NC(=O)c1c(NC(=O)C(F)(F)C(F)(F)F)sc2c1CCCCC2
inactive: SW-620 colon 12.8% | HCC-2998 colon 15.9%
active: BT-549 breast -4.71% | MDA-MB-435 melanoma 8.76% | MCF7 breast 4.9% | HCT-116 colon -0.0954% | KM12 colon 3.84%

CCCCCCCCN1C(=O)/C(=c2\sc3n(c2=O)C2C(NN=3)N(CC)C(=O)N2CC)c2ccccc21 (stereo not drawn)
inactive: BT-549 breast 86.9% | MDA-MB-435 melanoma 57.3% | SW-620 colon 86.8% | MCF7 breast 85.2% | HCT-116 colon 63.2% | HCC-2998 colon 103% | KM12 colon 89.9%

CC(=O)OCC(=O)[C@@]1(O)CC[C@H]2[C@@H]3CC(=C(Br)Br)C4=CC(=O)CC[C@]4(C)[C@H]3C(=O)C[C@@]21C
inactive: BT-549 breast 73.5% | MDA-MB-435 melanoma 100% | SW-620 colon 95.3% | MCF7 breast 84.4% | HCT-116 colon 68.3% | HCC-2998 colon 95.8% | KM12 colon 93.6%

O=C(Nc1cccc(Cl)c1)Oc1c(Br)c(Br)c(Br)c(Br)c1Br
inactive: BT-549 breast 79.5% | MDA-MB-435 melanoma 99.8% | SW-620 colon 102% | MCF7 breast 93.9% | HCT-116 colon 80.3% | HCC-2998 colon 94.7% | KM12 colon 106%

CCNC(=O)c1[nH]cc(-c2ccc(OC)cc2)c1-c1cc(OC)cc(OC)c1
inactive: BT-549 breast 90.2% | MDA-MB-435 melanoma 84.3% | SW-620 colon 101% | MCF7 breast 99.5% | HCT-116 colon 82.3% | HCC-2998 colon 102% | KM12 colon 89.9%

COc1cc(NCCN(CC(C)C)C2CCCC2)c2ncccc2c1
inactive: BT-549 breast 98.8% | MDA-MB-435 melanoma 111% | SW-620 colon 72.2% | MCF7 breast 42% | HCT-116 colon 63.4% | HCC-2998 colon 87.5% | KM12 colon 86.1%
